Assay results reported in the supplement of paper PMC6992640.

tested on: UCD52 (cells of a triple-negative basal-like breast cancer xenograft); test: cell viability of combination (% of vehicle); higher = less cytotoxic; conditions: 1 µM; 72 h; partner dose: 10 nM
Description: (§1)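 PDX cells were treated for 72 h with each drug at 1 µM plus afatinib (10 nM; 1 µM for WHIM30). Luciferase viability is expressed as percent of vehicle.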

**Q.** `Oc1c(Cl)cc(Cl)c2cccnc12` [Chloroxine] + CN(C)C/C=C/C(=O)Nc1cc2c(Nc3ccc(F)c(Cl)c3)ncnc2cc1O[C@H]1CCOC1 [Afatinib] was tested. Which “cell viability of combination” value did it give?
**A.** The value was 75.4.

**Q.** For `COc1cc2nccc(Oc3ccc(NC(=O)NC4CC4)c(Cl)c3)c2cc1C(N)=O` [Lenvatinib (E7080)] + CN(C)C/C=C/C(=O)Nc1cc2c(Nc3ccc(F)c(Cl)c3)ncnc2cc1O[C@H]1CCOC1 [Afatinib], which “cell viability of combination” value is on record?
**A.** Its value is 39.8.

**Q.** How did the “cell viability of combination” value turn out when `C=C1C(=CC=C2CCCC3(C)C2CCC3C(C)CCCC(C)C)CC(O)CC1O` (configuration not stated) [Alfacalcidol] + CN(C)C/C=C/C(=O)Nc1cc2c(Nc3ccc(F)c(Cl)c3)ncnc2cc1O[C@H]1CCOC1 [Afatinib] was run?
**A.** Its value is 50.

**Q.** With `Nc1c(CC(=O)[O-])cccc1C(=O)c1ccccc1.O.[Na+]` [Amfenac Sodium Monohydrate] + CN(C)C/C=C/C(=O)Nc1cc2c(Nc3ccc(F)c(Cl)c3)ncnc2cc1O[C@H]1CCOC1 [Afatinib] as the compound, how does the “cell viability of combination” value read?
**A.** The value was 76.3.

**Q.** How did the “cell viability of combination” value turn out when `Cc1nc(NC(=O)N2CCCC2C(N)=O)sc1-c1ccnc(C(C)(C)C(F)(F)F)c1` (configuration not stated) + CN(C)C/C=C/C(=O)Nc1cc2c(Nc3ccc(F)c(Cl)c3)ncnc2cc1O[C@H]1CCOC1 [Afatinib] was run?
**A.** The value was 43.4.

**Q.** How did the “cell viability of combination” value turn out when `C[C@H]1O[C@@H](O[C@H]2[C@@H](O)C[C@H](O[C@H]3[C@@H](O)C[C@H](O[C@H]4CC[C@@]5(C)[C@H](CC[C@@H]6[C@@H]5C[C@@H](O)[C@]5(C)[C@@H](C7=CC(=O)OC7)CC[C@]65O)C4)O[C@@H]3C)O[C@@H]2C)C[C@H](O)[C@@H]1O` [Digoxin] + CN(C)C/C=C/C(=O)Nc1cc2c(Nc3ccc(F)c(Cl)c3)ncnc2cc1O[C@H]1CCOC1 [Afatinib] was run?
**A.** Its value is 19.5.

tested on: WHIM2 (cells of a triple-negative basal-like breast cancer xenograft); test: as above; conditions: 1 µM; 72 h; partner dose: 10 nM
Description: as §1

**Q.** `C=C1C(=CC=C2CCCC3(C)C2CCC3C(C)CCCC(C)(C)O)CC(O)CC1O` (configuration not stated) [Calcitriol] + CN(C)C/C=C/C(=O)Nc1cc2c(Nc3ccc(F)c(Cl)c3)ncnc2cc1O[C@H]1CCOC1 [Afatinib] was tested. Which “cell viability of combination” value did it give?
**A.** The value was 31.2.

**Q.** Which “cell viability of combination” value does the source give for `CC(C)C[C@H](NC(=O)[C@H](Cc1ccccc1)NC(=O)c1cnccn1)B(O)O` [Bortezomib] + CN(C)C/C=C/C(=O)Nc1cc2c(Nc3ccc(F)c(Cl)c3)ncnc2cc1O[C@H]1CCOC1 [Afatinib] here?
**A.** Its value is 14.4.

**Q.** With `CC(=O)c1cc2c(o1)C(=O)c1ccccc1C2=O` [Napabucasin] + CN(C)C/C=C/C(=O)Nc1cc2c(Nc3ccc(F)c(Cl)c3)ncnc2cc1O[C@H]1CCOC1 [Afatinib] as the compound, how does the “cell viability of combination” value read?
**A.** The value was 29.7.

**Q.** With `CC[C@@]1(O)C(=O)OCc2c1cc1n(c2=O)Cc2cc3c(CN(C)C)c(O)ccc3nc2-1.Cl` [Topotecan HCl] + CN(C)C/C=C/C(=O)Nc1cc2c(Nc3ccc(F)c(Cl)c3)ncnc2cc1O[C@H]1CCOC1 [Afatinib] as the compound, how does the “cell viability of combination” value read?
**A.** Its value is 25.2.

**Q.** For `CCCCc1oc2ccc(NS(C)(=O)=O)cc2c1C(=O)c1ccc(OCCCN(CCCC)CCCC)cc1` [Dronedarone] + CN(C)C/C=C/C(=O)Nc1cc2c(Nc3ccc(F)c(Cl)c3)ncnc2cc1O[C@H]1CCOC1 [Afatinib], which “cell viability of combination” value is on record?
**A.** The value was 44.1.

**Q.** For `Cc1cc(-n2c(=O)[nH]c(=O)n(C)c2=O)ccc1Oc1ccc(SC(F)(F)F)cc1` [Toltrazuril] + CN(C)C/C=C/C(=O)Nc1cc2c(Nc3ccc(F)c(Cl)c3)ncnc2cc1O[C@H]1CCOC1 [Afatinib], which “cell viability of combination” value is on record?
**A.** The value was 48.4.

**Q.** With `Cl.OC(c1cc(C(F)(F)F)nc2c(C(F)(F)F)cccc12)C1CCCCN1` (configuration not stated) [Mefloquine hydrochloride] + CN(C)C/C=C/C(=O)Nc1cc2c(Nc3ccc(F)c(Cl)c3)ncnc2cc1O[C@H]1CCOC1 [Afatinib] as the compound, how does the “cell viability of combination” value read?
**A.** The value was 55.9.

**Q.** How did the “cell viability of combination” value turn out when `O=C(C=Cn1cnc(-c2cc(C(F)(F)F)cc(C(F)(F)F)c2)n1)NNc1cnccn1` + CN(C)C/C=C/C(=O)Nc1cc2c(Nc3ccc(F)c(Cl)c3)ncnc2cc1O[C@H]1CCOC1 [Afatinib] was run?
**A.** The value was 41.9.

**Q.** With `CSc1ccc2c(c1)N(CCC1CCCCN1C)c1ccccc1S2.Cl` (configuration not stated) [Thioridazine HCl] + CN(C)C/C=C/C(=O)Nc1cc2c(Nc3ccc(F)c(Cl)c3)ncnc2cc1O[C@H]1CCOC1 [Afatinib] as the compound, how does the “cell viability of combination” value read?
**A.** The value was 47.4.

**Q.** `CCCCCCCCCCCCCCCCOP(=O)([O-])OCC[N+](C)(C)C` [Miltefosine] + CN(C)C/C=C/C(=O)Nc1cc2c(Nc3ccc(F)c(Cl)c3)ncnc2cc1O[C@H]1CCOC1 [Afatinib] was tested. Which “cell viability of combination” value did it give?
**A.** Its value is 49.3.

**Q.** `CNC(=O)c1cc(Oc2ccc(NC(=O)Nc3ccc(Cl)c(C(F)(F)F)c3)c(F)c2)ccn1.Cl` [Regorafenib hydrochloride] + CN(C)C/C=C/C(=O)Nc1cc2c(Nc3ccc(F)c(Cl)c3)ncnc2cc1O[C@H]1CCOC1 [Afatinib] was tested. Which “cell viability of combination” value did it give?
**A.** Its value is 43.3.

**Q.** How did the “cell viability of combination” value turn out when `C=CC(=O)N1CCC(Oc2cc3c(Nc4ccc(Cl)c(Cl)c4F)ncnc3cc2OC)CC1` [Poziotinib] + CN(C)C/C=C/C(=O)Nc1cc2c(Nc3ccc(F)c(Cl)c3)ncnc2cc1O[C@H]1CCOC1 [Afatinib] was run?
**A.** The value was 22.2.

**Q.** Which “cell viability of combination” value does the source give for `O=C(O)c1cc(O)c(O)c(O)c1` [Gallic acid] + CN(C)C/C=C/C(=O)Nc1cc2c(Nc3ccc(F)c(Cl)c3)ncnc2cc1O[C@H]1CCOC1 [Afatinib] here?
**A.** The value was 46.3.

**Q.** `Clc1ccc(C(Cn2ccnc2)OCc2ccsc2Cl)c(Cl)c1` (configuration not stated) [Tioconazole] + CN(C)C/C=C/C(=O)Nc1cc2c(Nc3ccc(F)c(Cl)c3)ncnc2cc1O[C@H]1CCOC1 [Afatinib] was tested. Which “cell viability of combination” value did it give?
**A.** Its value is 47.5.

**Q.** With `Cn1cnc2c(F)c(Nc3ccc(Br)cc3F)c(C(=O)NOCCO)cc21` + CN(C)C/C=C/C(=O)Nc1cc2c(Nc3ccc(F)c(Cl)c3)ncnc2cc1O[C@H]1CCOC1 [Afatinib] as the compound, how does the “cell viability of combination” value read?
**A.** The value was 34.8.

**Q.** How did the “cell viability of combination” value turn out when `[O-]n1ccccc1=S.[O-]n1ccccc1=S.[Zn+2]` [Zinc Pyrithione] + CN(C)C/C=C/C(=O)Nc1cc2c(Nc3ccc(F)c(Cl)c3)ncnc2cc1O[C@H]1CCOC1 [Afatinib] was run?
**A.** Its value is 33.9.

**Q.** For `COc1cc(Nc2ncc(F)c(Nc3ccc4c(n3)N(COP(=O)(O)O)C(=O)C(C)(C)O4)n2)cc(OC)c1OC` [Fostamatinib (R788)] + CN(C)C/C=C/C(=O)Nc1cc2c(Nc3ccc(F)c(Cl)c3)ncnc2cc1O[C@H]1CCOC1 [Afatinib], which “cell viability of combination” value is on record?
**A.** Its value is 41.3.

**Q.** With `CS(=O)(=O)CCNCc1ccc(-c2ccc3ncnc(Nc4ccc(OCc5cccc(F)c5)c(Cl)c4)c3c2)o1.Cc1ccc(S(=O)(=O)O)cc1.Cc1ccc(S(=O)(=O)O)cc1` [Lapatinib Ditosylate] + CN(C)C/C=C/C(=O)Nc1cc2c(Nc3ccc(F)c(Cl)c3)ncnc2cc1O[C@H]1CCOC1 [Afatinib] as the compound, how does the “cell viability of combination” value read?
**A.** The value was 36.7.

**Q.** `CCOC(=O)C1=C(COCCN)NC(C)=C(C(=O)OC)C1c1ccccc1Cl` (configuration not stated) [Amlodipine] + CN(C)C/C=C/C(=O)Nc1cc2c(Nc3ccc(F)c(Cl)c3)ncnc2cc1O[C@H]1CCOC1 [Afatinib] was tested. Which “cell viability of combination” value did it give?
**A.** Its value is 51.1.

**Q.** `Cc1ccc(NC(=O)c2ccc(CN3CCN(C)CC3)cc2)cc1Nc1nc(-c2cccnc2)cs1` [Masitinib (AB1010)] + CN(C)C/C=C/C(=O)Nc1cc2c(Nc3ccc(F)c(Cl)c3)ncnc2cc1O[C@H]1CCOC1 [Afatinib] was tested. Which “cell viability of combination” value did it give?
**A.** Its value is 54.7.

**Q.** How did the “cell viability of combination” value turn out when `O=C(c1ccc(F)c(F)c1Nc1ccc(I)cc1F)N1CC(O)(C2CCCCN2)C1` (configuration not stated) [Cobimetinib] + CN(C)C/C=C/C(=O)Nc1cc2c(Nc3ccc(F)c(Cl)c3)ncnc2cc1O[C@H]1CCOC1 [Afatinib] was run?
**A.** Its value is 27.

**Q.** How did the “cell viability of combination” value turn out when `COc1cccc2c1C(=O)c1c(O)c3c(c(O)c1C2=O)CC(O)(C(=O)CO)CC3OC1CC(N)C(O)C(C)O1` (configuration not stated) [Doxorubicin] + CN(C)C/C=C/C(=O)Nc1cc2c(Nc3ccc(F)c(Cl)c3)ncnc2cc1O[C@H]1CCOC1 [Afatinib] was run?
**A.** Its value is 15.6.

**Q.** Which “cell viability of combination” value does the source give for `C1=C\COCc2cc(ccc2OCCN2CCCC2)Nc2nccc(n2)-c2cccc(c2)COC/1` [Pacritinib] + CN(C)C/C=C/C(=O)Nc1cc2c(Nc3ccc(F)c(Cl)c3)ncnc2cc1O[C@H]1CCOC1 [Afatinib] here?
**A.** Its value is 38.8.

**Q.** Which “cell viability of combination” value does the source give for `Nc1ccc2cc3ccc([NH3+])cc3nc2c1.Nc1ccc2cc3ccc([NH3+])cc3nc2c1.O=S(=O)([O-])[O-]` [Proflavine Hemisulfate] + CN(C)C/C=C/C(=O)Nc1cc2c(Nc3ccc(F)c(Cl)c3)ncnc2cc1O[C@H]1CCOC1 [Afatinib] here?
**A.** The value was 29.5.

**Q.** For `CCC(=C(c1ccccc1)c1ccc(OCCN(C)C)cc1)c1ccccc1.O=C(O)CC(O)(CC(=O)O)C(=O)O` [Tamoxifen Citrate] + CN(C)C/C=C/C(=O)Nc1cc2c(Nc3ccc(F)c(Cl)c3)ncnc2cc1O[C@H]1CCOC1 [Afatinib], which “cell viability of combination” value is on record?
**A.** The value was 51.

**Q.** With `COc1cc2nccc(Oc3ccc(NC(=O)Nc4cc(C)on4)c(Cl)c3)c2cc1OC` [Tivozanib (AV-951)] + CN(C)C/C=C/C(=O)Nc1cc2c(Nc3ccc(F)c(Cl)c3)ncnc2cc1O[C@H]1CCOC1 [Afatinib] as the compound, how does the “cell viability of combination” value read?
**A.** The value was 39.8.
